The antibiotic and cytotoxicity screens of Wong et al. (2023)
Out of some 39,000 compounds screened, about 3,300 (8.5%) were called active. The sample holds actives, similar compounds and a random draw of the others, so the mix is not that of the screen.

The compounds below were run on HepG2 (assay: cytotoxicity call (relative viability < 0.9)). Conditions: 10 µM.

SMILES | cytotoxicity call
CS(=O)(=O)N1C[C@H](O)COC[C@H]2O[C@@H](CC(=O)NCc3ccccc3)CC[C@@H]21 | inactive
COc1ccc(S(=O)(=O)Nc2ccc3c(c2)C(=O)N([C@H](C)CO)C[C@H](C)[C@@H](CN(C)S(=O)(=O)c2ccc(Cl)cc2)OCCCC[C@@H](C)O3)cc1 | active
O=C(C[C@@H]1CC[C@H](NC(=O)c2ccc(F)cc2)[C@@H](CO)O1)NCc1ccncn1 | inactive
COc1cc2c(cc1-c1coc3c4c(c(OC)cc3c1=O)OC(C)(C)CC4)OCO2 | inactive
C[C@@H]1CN([C@H](C)CO)C(=O)c2cc(NC(=O)C3CCCCC3)ccc2O[C@H]1CN(C)Cc1ccc(C(F)(F)F)cc1 | inactive
NCC[C@H]1CC[C@H](NC(=O)C2CC2)[C@H](CO)O1 | inactive
C[C@H](CO)N1C[C@H](C)[C@@H](CN(C)Cc2ccc(C(F)(F)F)cc2)Oc2ccc(NC(=O)Nc3cccc4ccccc34)cc2C1=O | inactive
Clc1ccc(/C=N/Cc2ccc(-c3cccs3)s2)cc1 | active
Cc1ccc2nc(-c3ccco3)[nH]c2c1 | inactive
CC(C)C[C@H]1NC(=O)[C@@H](CCCN)NC(=O)[C@H](C(C)C)NC(=O)[C@H]2CCCN2C(=O)[C@@H](Cc2ccccc2)NC(=O)[C@@H](CC(C)C)NC(=O)[C@@H](CCCN)NC(=O)[C@H](C(C)C)NC(=O)[C@H]2CCCN2C(=O)[C@@H](Cc2ccccc2)NC1=O | active
COCC(=O)Nc1ccc2c(c1)C(=O)N(C)[C@H]1CC[C@@H](CC(=O)N3CCc4ccccc4C3)O[C@H]1CO2 | inactive
C[C@H]1CN([C@@H](C)CO)C(=O)Cc2cc(NC(=O)C3CC3)ccc2O[C@H]1CN(C)C(=O)Nc1ccccc1 | inactive
C[C@H]1CN([C@@H](C)CO)C(=O)CCCn2cc(nn2)CO[C@H]1CN(C)C(=O)Nc1ccccc1C(F)(F)F | inactive
COc1ccc(C(=O)O)c(O)c1OC | inactive
Nc1nc(Nc2ccccc2)nc2c1ncn2[C@@H]1O[C@H](CO)[C@@H](O)[C@H]1O | inactive
CCCN(C)C[C@@H]1OCCCC[C@@H](C)Oc2ccc(NC(=O)NC3CCCCC3)cc2C(=O)N([C@H](C)CO)C[C@@H]1C | active
COCC(=O)Nc1ccc2c(c1)OC[C@@H](C)N(C(=O)Cc1cccnc1)C[C@H](C)[C@@H](OC)CN(C)C2=O | inactive
Cc1ccc(S(=O)(=O)N(C)C[C@@H]2Oc3ccc(NC(=O)CCCN(C)C)cc3CC(=O)N([C@H](C)CO)C[C@H]2C)cc1 | inactive
CC(C)CC(=O)N1CCN(S(C)(=O)=O)CC1 | inactive
C[C@@H]1CCCCO[C@H](CN(C)Cc2ccc3c(c2)OCO3)[C@@H](C)CN([C@@H](C)CO)C(=O)c2cc(NS(=O)(=O)c3ccc(F)cc3)ccc2O1 | active
CC(C)CC#Cc1ccc2c(c1)O[C@H](CN(C)C(=O)c1ccccn1)[C@H](C)CN([C@H](C)CO)S2(=O)=O | inactive

SMILES | cytotoxicity call
C[C@@H]1CN([C@@H](C)CO)C(=O)c2cc(NC(=O)Nc3ccc(C(F)(F)F)cc3)ccc2O[C@@H]1CN(C)C(=O)Nc1ccc(F)cc1 | active
CN1C(=O)c2cc(NC(=O)c3cccs3)ccc2OC[C@H]2O[C@H](CC(=O)NCCN3CCCCC3)CC[C@H]21 | inactive
Cc1ccc(S(=O)(=O)N(C)C[C@H]2Oc3ccc(NC(=O)CCN4CCOCC4)cc3CC(=O)N([C@@H](C)CO)C[C@@H]2C)cc1 | inactive
C=CC(=O)N1C[C@@H]2CC[C@H](O)[C@@H]2C1 | inactive
Cc1noc(C)c1S(=O)(=O)N(C)C[C@H]1Oc2ccc(NC(=O)Cc3cn(C)c4ccccc34)cc2CC(=O)N([C@H](C)CO)C[C@@H]1C | inactive
C[C@H]1CN([C@@H](C)CO)C(=O)c2cccc(NC(=O)C3CC3)c2O[C@H]1CN(C)S(=O)(=O)c1ccccc1 | inactive
Cc1ccc(S(=O)(=O)N(C)C[C@@H]2Oc3c(NC(=O)c4cnccn4)cccc3C(=O)N([C@@H](C)CO)C[C@@H]2C)cc1 | inactive
C[C@@H]1CN([C@@H](C)CO)C(=O)c2cc(NC(=O)CCCCCC(=O)Nc3ccccc3N)ccc2O[C@@H]1CN(C)S(C)(=O)=O | inactive
COc1ccc(S(=O)(=O)N[C@@H]2CC[C@@H](CC(=O)N3CCC(Cc4ccccc4)CC3)O[C@@H]2CO)cc1 | inactive
c1ccc(Oc2ccccc2)cc1 | inactive
COc1ccc(S(=O)(=O)Nc2cccc3c2O[C@@H](CN(C)C(=O)Nc2cccc4ccccc24)[C@H](C)CN([C@H](C)CO)C3=O)cc1 | inactive
O=c1c(O)c(-c2cc(O)c(O)c(O)c2)oc2cc(O)cc(O)c12 | inactive
C[C@@H]1CN([C@H](C)CO)C(=O)Cc2cc(NC(=O)NC3CCCCC3)ccc2O[C@@H]1CN(C)S(C)(=O)=O | active
C[C@H]1CN([C@@H](C)CO)C(=O)c2cc(NC(=O)Nc3cccc4ccccc34)ccc2O[C@@H]1CN(C)C(=O)Nc1ccc(F)cc1 | inactive
CC1(C)C=Cc2cc3ccc(=O)oc3cc2O1 | inactive
C[C@H]1CCCCO[C@H](CN(C)Cc2ccc(C(F)(F)F)cc2)[C@@H](C)CN([C@@H](C)CO)C(=O)c2cc(NC(=O)Nc3ccc(F)cc3)ccc2O1 | active
CC(C)NC(=O)Nc1ccc2c(c1)C(=O)N([C@H](C)CO)C[C@H](C)[C@H](CN(C)C(=O)Nc1ccc(C(F)(F)F)cc1)OCCCC[C@H](C)O2 | inactive
C[C@@H]1CN([C@H](C)CO)C(=O)c2cc(NC(=O)CCCN(C)C)ccc2O[C@@H]1CN(C)Cc1ccccc1 | inactive
C[C@@H]1CCCCO[C@@H](CN(C)C(=O)Cc2ccccc2)[C@@H](C)CN([C@@H](C)CO)C(=O)c2cc(NS(=O)(=O)c3ccc(Cl)cc3)ccc2O1 | inactive
C[C@H]1CN([C@@H](C)CO)C(=O)CCCn2cc(nn2)CO[C@@H]1CN(C)C(=O)Nc1ccnc(N2CCOCC2)c1 | inactive
